± gives the standard deviation of the averaged measurements.
How the values were obtained:
MDA-MB-231 [1] = assay: cell viability relative to vehicle unstimulated control (fraction); higher = more viable cells; settings: pre-treatment time: 18 h then 24 h IFNg/TNF
MDA-MB-231 [2] = assay: kynurenine production, fold change vs DMSO IFNg/TNF control; higher = more kynurenine produced (less inhibition); settings: pre-treatment time: 18 h then 24 h IFNg/TNF
In short: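 Fold change over cytokine-stimulated vehicle wells on the same plate is the measure used for kynurenine production, averaged across duplicate plates in the first screening round. MDA-MB-231 cells, seeded 24 h beforehand at 7 × 10^4/well in 96-well plates, were pre-treated 18 h with each natural product in 0.1% DMSO and stimulated 24 h at 37°C with IFNγ (1 U/ml) and TNF (6.25 ng/ml). Supernatants were read at 492 nm following trichloroacetic acid and p-dimethylaminobenzaldehyde treatment, against 0–100 μM standards.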
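For cell viability relative to vehicle unstimulated control in this document: viability of the cells left after supernatant collection, read with Deep Blue dye added for 4 h, as absorbance at 570 nm minus 600 nm.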

SMILES	cell viability (MDA-MB-231 [1])	kynurenine production (MDA-MB-231 [2])
CC1=CCC2CC1C2(C)C (stereo not drawn) [(-)-α-Pinene] (compound dose: 10 uM)	1.01 ± 0.035	1.21 ± 0.14
C=C1CC[C@@H]2[C@](C)(COC(=O)CCC(=O)O)[C@H](OC(=O)CCC(=O)O)CC[C@@]2(C)[C@@H]1/C=C/C1=CCOC1=O [Dehydroandrographolide succinate] (compound dose: 10 uM)	0.898 ± 0.11	1.2 ± 0.089
C[C@@H]1O[C@@H](O[C@H]2[C@H](O[C@H]3CC[C@@]4(C)[C@@H](CC[C@]5(C)[C@@H]4CC=C4[C@@H]6CC(C)(C)CC[C@]6(C(=O)O)CC[C@]45C)[C@]3(C)CO)OC[C@H](O)[C@@H]2O)[C@H](O)[C@H](O)[C@H]1O [alpha-Hederin] (compound dose: 10 uM)	0.932 ± 0.067	0.875 ± 0.14
CC(C)=CCC[C@](C)(O[C@@H]1O[C@H](CO[C@@H]2O[C@@H](CO)[C@H](O)[C@H]2O)[C@@H](O)[C@H](O)[C@H]1O)[C@H]1CC[C@]2(C)[C@@H]1[C@H](O)C[C@@H]1[C@@]3(C)CC[C@H](O[C@@H]4O[C@H](CO)[C@@H](O)[C@H](O)[C@H]4O[C@@H]4O[C@H](CO)[C@@H](O)[C@H](O)[C@H]4O)C(C)(C)[C@@H]3CC[C@]12C [Ginsenoside Rc] (compound dose: 10 uM)	0.9496 ± 0.0049	0.744 ± 0.044
COc1ccc([C@H]2OC[C@H]3[C@@H]2CO[C@H]3c2ccc(O[C@@H]3O[C@H](CO)[C@@H](O)[C@H](O)[C@H]3O)c(OC)c2)cc1OC [Phillyrin] (compound dose: 10 uM)	0.978 ± 0.024	0.866 ± 0.16
C[C@H]1[C@H](C)CC[C@]2(C(=O)O[C@@H]3O[C@H](CO[C@@H]4O[C@H](CO)[C@@H](O[C@@H]5O[C@H](C)[C@H](O)[C@@H](O)[C@H]5O)[C@H](O)[C@H]4O)[C@@H](O)[C@H](O)[C@H]3O)CC[C@]3(C)C(=CC[C@@H]4[C@@]5(C)C[C@@H](O)[C@H](O)[C@@](C)(CO)[C@@H]5CC[C@]43C)[C@H]12 [Asiaticoside] (compound dose: 10 uM)	0.831 ± 0.1	0.85 ± 0.17
COC(=O)C1=CO[C@@H](O[C@@H]2O[C@H](CO)[C@@H](O)[C@H](O)[C@H]2O)[C@H]2[C@@H]1[C@H](O)C[C@]2(C)OC(C)=O [Barlerin] (compound dose: 10 uM)	1.01 ± 0.02	0.884 ± 0.11
CC(C)=C/C=C1\O[C@@H]2CC(C)=CC(=O)[C@@H]2[C@]1(C)O [Bisabolangelone] (compound dose: 10 uM)	0.907 ± 0.0022	0.711 ± 0.12
COC(=O)C1=CO[C@@H](O[C@@H]2O[C@H](CO)[C@@H](O)[C@H](O)[C@H]2O)[C@@H]2C(CO)=CC[C@H]12 [Geniposide] (compound dose: 10 uM)	0.947 ± 0.031	0.939 ± 0.023
COc1ccc(-c2coc3cc(O)ccc3c2=O)cc1 [Formononetin] (compound dose: 10 uM)	0.988 ± 0.032	0.873 ± 0.0092
CC1=CCC2CC1C2(C)C (stereo not drawn) [(+)-α-pinene] (compound dose: 10 uM)	0.9918 ± 0.0024	0.97 ± 0.036
CC1(C)CCCC2(C)C1CCC1(C)OCCC12 (configuration not stated) [Ambroxide] (compound dose: 10 uM)	0.964 ± 0.053	0.891 ± 0.13
O=C(O)C1=CO[C@@H](O[C@@H]2O[C@H](CO)[C@@H](O)[C@H](O)[C@H]2O)[C@@H]2C(CO)=C[C@H](O)[C@H]12 [Deacetylasperulosidic acid] (compound dose: 10 uM)	1.01 ± 0.024	1.07 ± 0.041
C[C@H]1O[C@@H](O[C@H]2CC[C@@]3(C)[C@@H](CC[C@]4(C)[C@@H]3C=CC3=C5CC(C)(C)CC[C@]5(CO)[C@@H](O)C[C@]34C)[C@]2(C)CO)[C@H](O[C@@H]2O[C@H](CO)[C@@H](O)[C@H](O)[C@H]2O)[C@@H](O[C@@H]2O[C@H](CO)[C@@H](O)[C@H](O)[C@H]2O)[C@H]1O [Buddlejasaponin IVb] (compound dose: 10 uM)	1.07 ± 0.067	1.34 ± 0.071
CC(CCC(OC1OC(CO)C(O)C(O)C1OC1OC(CO)C(O)C(O)C1O)C(C)(C)O)C1CCC2(C)C3CC=C4C(CCC(OC5OC(CO)C(O)C(O)C5O)C4(C)C)C3(C)C(O)CC12C (configuration not stated) [Mogroside III-E] (compound dose: 10 uM)	1.08 ± 0.013	0.996 ± 0.3
COc1cc2c(cc1O)C(Cc1ccc(O)cc1)NCC2 (configuration not stated) [Coclaurine] (compound dose: 10 uM)	0.988 ± 0.044	1.04 ± 0.062
